Screening data (PubChem)
Most compounds without a hit are left out; they make up all but 3% or so of the library.
A1 inh: inhibitors of the anti-apoptotic protein A1, read as caspase activation; AID 2462; caspase activation, % (no concentration beside the values); 330,000 tested, 0.066% active; MEF A1-2A-BIM cells, Caspase-Glo 3/7 luminescence, 3 h; percent of clofoctol response, vehicle zero;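 active = over half of replicate activation scores above 10%, or exactly half above 10 with the replicate mean above 10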
Mot1-301 SUMO: blocks SUMOylation pathway, rescuing yeast Mot1-301 growth. 320,000 tested, 1% active. S. cerevisiae Mot1-301 growth rescue, ATP luminescence, 38.5C; percent above DMSO median, 100 means doubled. AID 2716. growth rescue, % at 18.8 µM;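 active = every valid replicate shows activation above 250% relative to neutral control wells; inactive = the rest, any valid replicate at or below 250%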
NALP1 inh: blocks the NALP1 inflammasome reconstituted in yeast. S. cerevisiae NALP1/ASC/caspase-1 growth, X-gal OD620, 72 h. inhibition, % at 10 µM. 280,000 tested, 0.61% active. AID 2071; in the data active = inhibition mostly above about 24%, no sharp cut-off; inactive = mostly below about 32%
CHT block: inhibits the human high affinity choline transporter. Q9GZV3. CHT-expressing cells, membrane potential dye, choline response; hits give low values. B-score at 10 µM. 310,000 tested, 0.86% active;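 active = B-score over 3 SD under the library average, and starting fluorescence ratio not unusually high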;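 note: choline stimulus applied at its EC90 after an EC20 pre-addition; B-score computed on integrated fluorescence ratio after choline addition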
Target sequence (Q9GZV3 whole entry, looked up): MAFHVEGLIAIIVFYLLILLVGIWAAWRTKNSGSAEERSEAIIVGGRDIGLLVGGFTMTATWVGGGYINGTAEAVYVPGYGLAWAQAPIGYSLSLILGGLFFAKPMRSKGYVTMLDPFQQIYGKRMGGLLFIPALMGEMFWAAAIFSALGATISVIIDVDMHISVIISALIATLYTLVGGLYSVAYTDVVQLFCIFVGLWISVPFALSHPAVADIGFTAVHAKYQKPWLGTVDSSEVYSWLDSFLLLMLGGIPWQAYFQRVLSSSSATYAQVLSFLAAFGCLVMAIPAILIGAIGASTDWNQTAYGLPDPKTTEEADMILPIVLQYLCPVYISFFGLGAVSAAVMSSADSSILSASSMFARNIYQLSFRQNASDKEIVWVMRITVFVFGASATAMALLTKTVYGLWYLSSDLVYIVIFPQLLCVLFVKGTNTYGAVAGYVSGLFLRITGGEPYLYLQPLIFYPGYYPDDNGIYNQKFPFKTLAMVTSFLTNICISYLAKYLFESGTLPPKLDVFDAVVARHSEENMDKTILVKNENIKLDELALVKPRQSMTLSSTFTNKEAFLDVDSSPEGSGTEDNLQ
CHT PAM: allosteric activators of human choline transporter CHT | B-score at 10 µM | Q9GZV3 | 310,000 tested, 0.49% active | CHT-expressing cells, membrane potential dye, choline EC20; hits give high values; LV-AA mutant CHT in HEK293 cells;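 active = initial fluorescence not abnormally high and integrated response B-score, plate-corrected, over 3 SD above library mean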
NALP3 yeast inh: inhibitors of NALP3 inflammasome in yeast; Yeast reconstituted NLRP3/ASC/caspase-1, beta-gal luminescence, 24 h; AID 2825; inhibition, % at 10 µM; 330,000 tested, 0.39% active;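 active = inhibition of 50% or more; inactive = inhibition below 50%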
Mot1 SUMO dose: yeast SUMO pathway inhibition in dose response; 2,300 tested, under 10 active; growth activity, percent, % at 42 µM; S. cerevisiae Mot1-301 galactose growth, ATP luminescence, 24 h; -100 = growth of slx-deleted rescue strain; AID 493004; shares compounds with Mot1-301 SUMO;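 active = Signal drops as the depositor expects, and the fitted half-maximal dose is no more than ten times the top valid tested dose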;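 note: more negative values mean stronger growth rescue toward the control strain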
Hits are given with their value; . = inactive; / = no result given; + = active, no number.

SMILES	A1 inh	Mot1-301 SUMO	NALP1 inh	CHT block	CHT PAM	NALP3 yeast inh	Mot1 SUMO dose
CS(=O)(=O)N1CCC(Oc2ccccc2C(=O)N2CCNC(=O)C2)CC1	.	401	.	.	.	.	.
Cc1nn(C)cc1S(=O)(=O)Nc1ncccn1	.	598	.	.	.	.	.
CC(C)C(NC(=O)c1ccc(Cl)c([N+](=O)[O-])c1)C(=O)NCc1ccccn1 (centres undefined)	.	.	/	/	/	.	/
O=C(Nc1ccncc1Cl)c1ccncc1	.	435	.	.	.	.	.
O=C(COC(=O)c1ccc(Br)o1)NC1CCCc2ccccc21 (centres undefined)	.	.	/	/	/	.	/
CCCNCc1cc(OCC)c(OCC(N)=O)cc1Br	.	766	.	.	.	.	.
CCOc1ncccc1C(=O)OCC(=O)N(CC)c1ccccc1	.	439	.	.	.	.	.
Cc1cc(C)c[n+](-c2nc3ccccc3nc2[N-]S(=O)(=O)c2ccc(Br)s2)c1	.	379	.	.	.	.	.
O=C(NCCc1c[nH]c2ccccc12)c1cc(S(=O)(=O)N2CCCCC2)ccc1N1CCOCC1	.	449.5	.	.	.	.	.
CCOC(=O)c1sc2nc(C)nc(N3CCN(S(=O)(=O)c4ccccc4)CC3)c2c1C	.	.	/	/	/	.	/
S=C(NCC1CCCO1)Nc1cccc2ccccc12 (centres undefined)	.	.	.	.	.	.	/
COC(=O)[C@@]12CCCCN1[C@H](c1ccc(-c3cccc(Cl)c3)c(OC)c1)[C@H]1C(=O)N(C)C(=O)[C@H]12	.	766	/	.	.	.	.
CCOC(=O)C1=CC[C@H]2c3c(c4ccccc4n3C)C(=O)C1N2C	.	.	/	/	/	.	/
CCN(CC(=O)NCc1ccc(Cl)cc1)C(=O)/C=C/c1ccccc1	.	.	.	.	.	.	/
CC(C)(C)[C@H]1C=C(C(=O)Nc2ccccc2)O[C@@H](OCCCCO)C1	.	.	/	.	.	.	/
Cc1cccc(-n2ccnc2CN2CCN(C3CCCC3)C(CCO)C2)c1 (centres undefined)	.	.	.	.	.	.	/
N#CC1=C(N)Nc2ncnn2C1c1ccc([N+](=O)[O-])cc1 (centres undefined)	.	599	/	.	.	.	.
CC1(C)CC(=O)c2cnc(NC(=O)CSc3nc4ccccc4o3)nc2C1	.	851	.	.	.	.	.
CN(C(=O)COC(=O)c1cc(-c2ccc(Cl)s2)nc2ccccc12)C1CCS(=O)(=O)C1 (centres undefined)	.	511	.	.	.	.	.
CC(NCCC(Cc1ccccc1)c1ccco1)c1ccccc1 (centres undefined)	.	.	/	.	.	.	/
c1ccc(Nc2nc(NCc3ccco3)c3ccccc3n2)cc1	.	.	.	.	.	.	/
COc1ccc(CCNC(=O)NC2CCCCC2)cc1OC	.	.	.	.	.	.	/
CCOC(=O)COc1nc(-c2ccc(C)cc2)cc(-c2ccco2)c1C#N	.	400	/	.	.	.	.
COc1ccc(/C=C(/NC(=O)c2ccccc2)C(=O)N2CCOCC2)cc1OC	.	.	.	.	.	.	/
O=C(CCc1nnc2ccc(NCc3ccco3)nn12)Nc1ccccc1F	.	.	.	.	.	.	/
SMILES	A1 inh	Mot1-301 SUMO	NALP1 inh	CHT block	CHT PAM	NALP3 yeast inh	Mot1 SUMO dose
COc1cccc(-n2c(Cc3cc(=O)[nH]c(=O)[nH]3)nnc2SCc2cccnc2)c1	.	511	.	.	.	.	.
Cc1cc(NC(=O)CCC(=O)N(c2cccnc2)C(C(=O)NC2CCCC2)c2ccccc2)no1 (centres undefined)	.	+	.	.	.	.	.
Cn1cc(Br)c(C(=O)Nc2nccs2)n1	.	626	.	.	.	.	.
Fc1ccccc1CNc1ccc(Cl)cc1	.	.	.	.	.	.	/
CC1CCN(C(=O)c2[nH]cnc2C(=O)NCC(=O)OCc2ccccc2)CC1	.	789.8	.	.	.	.	.
COCCNC(=S)N1CCc2cc(OC)c(OC)cc2C1COc1ccc(F)cc1 (centres undefined)	.	.	.	.	.	.	/
COc1ccc(C)cc1NC(=O)C1CCN(S(=O)(=O)c2ccc3c(c2)NC(=O)CO3)CC1	.	.	.	.	.	.	/
CCOC(=O)c1[nH]c2ccc(Br)cc2c1NC(=O)CCN1CCOCC1	.	413	.	.	.	.	.
COc1ccccc1NC(=O)c1ccc(NC(=O)CSc2nc(N)cc(=O)[nH]2)cc1	.	.	/	/	/	.	/
O=C(OCCCN=C1NS(=O)(=O)c2ccccc21)c1cccs1	.	579.4	.	.	.	.	.
CCn1c(SCC(=O)N(C)C)nc2cc(S(=O)(=O)N3CCCCC3)ccc21	.	.	/	.	.	.	/
Cc1[nH]n(-c2ccccc2)c(=O)c1N=Nc1ccccc1	.	.	.	.	.	.	/
COc1ccc(-c2cc(C(=O)Nc3cc(C)ccc3O)no2)cc1	.	369	.	.	.	.	.
Cc1ccc(-c2cc(C(=O)Nc3cc(C)ccc3O)no2)cc1	.	.	.	.	.	/	/
O=C(c1cn(-c2ccccc2)nc1-c1cccs1)N1CCOCC1	.	+	.	.	.	.	.
COc1ccc(NC(=O)CCC(=O)Nc2nnc(C(F)(F)F)s2)c(OC)c1	.	820	.	.	.	.	.
Cc1cc2nc(CCl)cc(=O)n2[nH]1	.	+	.	.	.	.	.
O=C(Nc1ccc2c(c1)OCO2)c1cc(-c2ccc(O)cc2)on1	.	.	.	.	.	.	/
Cc1nc2nc[nH]n2c(=O)c1NS(=O)(=O)c1ccc([N+](=O)[O-])cc1	.	487	.	.	.	.	.
O=c1[nH]cnc2ccc([N+](=O)[O-])cc12	.	397	/	.	.	.	.
Cc1ccc(NC(=O)N[C@H](C(=O)O)C(C)C)c(C)c1	.	830	.	.	.	.	.
CCn1c(SCC(=O)Nc2ccc(OCc3ccccc3)cc2)nnc1-c1ccco1	.	837	.	.	.	.	.
Cc1nc2ccccc2c(=O)n1CCCN1CCOCC1	.	.	/	.	.	.	/
C(=N\Nc1ccccc1)/c1ccc(N2CCOCC2)cc1	.	.	.	.	.	.	/
Cc1c(C(=O)N2CCCC2)c(S(=O)(=O)Nc2cccc(Br)c2)c(C)n1C	.	709	.	.	.	.	.
CC(=O)c1ccc2noc(-c3ccc(F)cc3)c2c1	.	+	.	.	.	.	.
